Screens as filed in PubChem BioAssay.
FECH inh: blocks human mitochondrial ferrochelatase activity. P22830. purified FECH, Ni-mesoporphyrin absorbance 550 nm. AID 1671448. actives 3.3% (n = 20,000). calls only at 10 µM (by protocol);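 active = enzyme reaction rate more than 3 SD below the solvent-only control wells on the same plate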;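 also: lower slope than DMSO wells means FECH inhibition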
Target sequence (P22830 whole entry, looked up): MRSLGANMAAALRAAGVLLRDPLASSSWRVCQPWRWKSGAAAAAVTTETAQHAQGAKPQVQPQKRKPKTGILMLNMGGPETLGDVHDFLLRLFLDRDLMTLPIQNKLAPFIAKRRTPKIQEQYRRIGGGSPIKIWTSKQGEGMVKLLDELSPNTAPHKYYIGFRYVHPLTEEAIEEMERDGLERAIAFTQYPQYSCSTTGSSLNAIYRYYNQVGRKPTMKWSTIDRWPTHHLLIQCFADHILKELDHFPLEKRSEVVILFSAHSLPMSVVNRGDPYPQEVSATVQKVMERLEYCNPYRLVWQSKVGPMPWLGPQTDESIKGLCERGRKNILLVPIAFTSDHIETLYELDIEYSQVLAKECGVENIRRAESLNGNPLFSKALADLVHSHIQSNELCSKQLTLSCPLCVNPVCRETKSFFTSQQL
Starred values were filed as active, the others as inactive; i = inactive; + = active, no number. The entries come from a sample that favours hits as a whole.

SMILES	FECH inh
CC(C)CNS(=O)(=O)c1ccc(N2C(=O)CCS2(=O)=O)cc1	i
CCC(CC)n1nc(C)cc1NC(=O)CC1CCOCC1	i
CCC(=O)Nc1ccccc1-c1nnc(SC(C)C(=O)Nc2cc(Cl)ccc2C)[nH]c1=O (stereo unspecified)	i
Cc1ccc(-c2nc(C)cc(OCC(=O)Nc3cc(C)ccc3C)n2)cc1	i
Cc1ccc(Nc2nc(N3CCN(c4ccc(F)cc4)CC3)nc3c2cnn3-c2ccccc2)cc1	i
COc1ccc(Nc2cc(C)nc(Nc3ccc(NC(=O)c4ccccc4OC)cc3)n2)cc1	+
Cc1ccc(CNC(=O)CN2CCN(Cc3ccc(F)cc3Cl)S2(=O)=O)cc1	i
O=c1cc(CNc2cccc(Cl)c2)nc2nc(NCc3ccc(F)cc3)[nH]n12	i
CN1C(=O)c2ccccc2Sc2cc(-c3noc(CNC(=O)c4ccccc4)n3)ccc21	+
COCCn1cncc1CNc1ncc2c(n1)CCN2c1ccccc1	i
Cc1cc(C)c(NC(=O)CN2CCN(Cc3ccccc3C)S2(=O)=O)c(C)c1	i
CCc1cccc(N2C(=O)N(CC(=O)NC3CCCCC3)c3ccccc3S2(=O)=O)c1	i
Cc1ccc(-n2ncc3c(-n4nc(C)cc4NC(=O)COc4ccccc4C)ncnc32)c(C)c1	i
CCn1c(-c2ccc3c(c2)CCO3)nc2cc(C(=O)OC)cnc21	i
Cc1ccccc1OC1CN(C(=O)CCC(=O)NC2CCCC2)C1	i
CCc1ccc2c(c1)-c1ccccc1S(=O)(=O)N2CC(=O)Nc1ccc(NC(C)=O)cc1	i
CCC1(CO)CCCN(C(=O)c2csc3nc(-c4cccc(OC)c4)cn23)C1 (stereo unspecified)	i
Cc1ccc(-c2nc3cccnc3n2CCNS(=O)(=O)c2ccc(CC(C)C)cc2)cc1	i
O=C(NCCc1cnc[nH]1)C1CCCN(C2CCN(Cc3ccccc3)CC2)C1 (stereo unspecified)	i
COc1ccc(CNc2nc3nc(CNc4cccc(OC)c4)cc(=O)n3[nH]2)cc1	i
CCOc1ccccc1NCc1nc2nc3c(c(=O)n2[nH]1)CCC3	i
CCOc1ccccc1NC(=O)CN1CCN(Cc2ccccc2C)S1(=O)=O	+
CC1c2cccn2CCN1C(=O)CNS(=O)(=O)c1cccs1 (stereo unspecified)	i
CC(=O)Nc1ccc(Cl)c(C(=O)N2CCN(C)C[C@@H]2c2ccccc2)c1	i
Cc1ccc(NC(=O)CN2CCCC(OCc3ccccn3)C2)cc1C (stereo unspecified)	+
SMILES	FECH inh
CCn1cc(CN(C(=O)c2nccc3ccccc23)C(C)C)cn1	i
CC(NCc1cn[nH]c1-c1ccc(F)cc1)c1ccc(-n2cncn2)cc1 (stereo unspecified)	i
Cc1cnc(CNc2nccc(CCC(F)(F)F)n2)cn1	i
CCc1ccccc1NCc1cc(=O)n2[nH]c(NCc3ccc(OC)cc3)nc2n1	i
Cc1ccc(CN2CCCN(CC(=O)Nc3ccc(F)cc3)S2(=O)=O)cc1	i
CC(C)c1ccc(NC(=O)CN2C(=O)CN(C)C(=O)c3ccccc32)cc1	i
Cc1cc(C)cc(Nc2nc(NCC3CCCO3)nc3c2cnn3-c2ccccc2)c1 (stereo unspecified)	i
NS(=O)(=O)c1ccc(NC(=O)CSc2nc3c(c(=O)[nH]2)CCCC3)cc1	+
Cc1ccc(-c2ncc3c(=O)n(Cc4cccnc4)c(=O)n(C)c3n2)cc1	i
COc1ccccc1NCc1cc(=O)n2[nH]c(NCc3ccccc3)nc2n1	i
CN1CCN(C(=O)CN2C(=O)C3CCCCN3c3ccc(C(=O)N(C)C)cc32)CC1 (stereo unspecified)	i
CSc1cccc(NC(=O)CN2CCCN(Cc3cccc(C)c3)S2(=O)=O)c1	i
CSc1cccc(NC(=O)CN2CCN(Cc3ccccc3C)S2(=O)=O)c1	+
CCc1ccccc1NC(=O)C(=O)N1CCN(C)C2(CCN(C)CC2)C1	i
CCc1c(C)nc2ncnn2c1Sc1ccc(NC(=O)c2ccc(OC)c(OC)c2)cc1	+
CCOC(=O)c1cc2ccsc2n1CC(=O)Nc1ccccc1C	i
CCSCCN(C(=O)c1ccn[nH]1)C1CCCCC1	i
c1ccc(Cc2n[nH]c(Cn3nc4ccccc4n3)n2)cc1	i
Cc1ccccc1-c1nc2nc(CNc3ccc(F)cc3)cc(=O)n2[nH]1	+
COc1ccc(OC)c(NC(=O)c2ccc(CN3C(=O)CCn4nc(C)cc43)cc2)c1	i
COc1ccc(NCc2nc3nc4c(c(=O)n3[nH]2)CCC4)c(OC)c1	i
CCCC(=O)Nc1nc2n(n1)C(c1c(F)cccc1Cl)C=C(c1ccc(C)cc1)N2 (stereo unspecified)	i
O=c1ccc(-c2ccc(Cl)c(S(=O)(=O)NCc3ccco3)c2)n[nH]1	i
COc1ccc(CNS(=O)(=O)c2ccc(C(=O)N(C)C)s2)cc1	i
Cc1ccc(-c2nc3cccnc3n2CCNS(=O)(=O)c2ccc(C(C)C)cc2)cc1	i
SMILES	FECH inh
Cc1ccc(F)c(NC(=O)CCC(=O)N(C)Cc2cc(C3CC3)n[nH]2)c1	i
O=C1CCS(=O)(=O)N1c1ccc(S(=O)(=O)NC2CCCCC2)cc1	i
COc1cc(OC)c(NC(=O)Cn2c(C(=O)OC(C)C)cc3ccsc32)cc1Cl	i
Cc1ccc(Nc2nc(NCC(C)O)nc3c2cnn3-c2ccccc2)cc1C (stereo unspecified)	i
CCc1ccc2c(c1)-c1ccccc1S(=O)(=O)N2CC(=O)Nc1ccccc1OC	i
CC(C)(C)c1ccc(S(=O)(=O)NCCCn2c(C(F)(F)F)nc3cccnc32)cc1	i
Cc1ccc(C(=O)Nc2nc3n(n2)C(c2ccc(F)cc2)C=C(c2ccc(C)cc2)N3)cc1 (stereo unspecified)	i
O=c1ccc(=O)n(Cc2nc(CCc3ccccc3)nn2-c2ccccn2)[nH]1	i
COC(=O)c1cc2n(n1)CCN(Cc1cnn(-c3ccccc3)c1C)C2	i
CS(=O)(=O)NCC(=O)N1CCCC(c2[nH]ncc2-c2ccc(F)cc2)C1 (stereo unspecified)	i
CCn1c(CNS(=O)(=O)c2ccc(CC(C)C)cc2)nc2cccnc21	i
CCc1ccc2c(c1)-c1ccccc1S(=O)(=O)N2CC(=O)NCCN1CCOCC1	i
COCCn1c(CNS(=O)(=O)c2cccc(C)c2)nc2cccnc21	i
COCC(=O)N1CCCN(Cc2cc3c(cc2OC)OCCCO3)CC1	i
CCN(CC)C1CCN(C(=O)CCC(=O)NC2CCCCCCC2)C1 (stereo unspecified)	+
CC(C)NC(=O)CNC(C)COc1ccccc1 (stereo unspecified)	i
CCOc1ccc(C(=O)Nc2cc(C)nn2-c2ncnc3c2cnn3-c2cccc(C)c2C)cc1	i
COc1ccc(N2C(=O)CCS2(=O)=O)cc1S(=O)(=O)Nc1ccc(C)c(C)c1	i
Cc1ccc(-c2cn(CC3CCN(c4cc(C)nc(N)n4)CC3)nn2)cc1	i
Cc1ccc(C(C(=O)NCCN2CCCOC2=O)N(C)C)cc1 (stereo unspecified)	+
CCCC(=O)Nc1ccc(Sc2c(CC)c(C)nc3ncnn23)cc1	i
CCN(C1CCS(=O)(=O)C1)S(=O)(=O)c1cc(N2C(=O)CCS2(=O)=O)ccc1C (stereo unspecified)	+
O=C1CCS(=O)(=O)N1c1ccc(S(=O)(=O)NC2CC2)cc1	+
CN1CC(=O)N(CC(=O)Nc2ccc3c(c2)OCCO3)c2ccccc2C1=O	i
CCCS(=O)(=O)N1CCN(Cc2nc3cccnc3n2-c2ccccc2)CC1	i
CCOc1ccccc1NC(=O)CN1CCN(Cc2ccccc2Cl)S1(=O)=O	i
